Test results reported in ChEMBL document CHEMBL3988442, “University of Dundee, Small-Polar-MMV Screening Library” (2021).
For some assays here: Potency and affinity values are given separately.

What was measured:
Parameters in all cases: scale not given: direction of the effect not stated beside the values
[1] = molecular target: Protein translocase subunit SecA (Escherichia coli (strain K12)) (UniProt P10408); assay: Assay to Identify E. coli SecA ATPase Inhibitors; type: functional; settings: 30 µM
[2] = molecular target: T1, Ubiquitin-activating enzyme e1, putative (Leishmania donovani (strain BPK282A1)) (UniProt E9BSI1); assay: Leishmania donovani Ubiquitin Activating Enzyme (LdE1); type: functional; settings: 30 µM
T1 sequence (whole entry): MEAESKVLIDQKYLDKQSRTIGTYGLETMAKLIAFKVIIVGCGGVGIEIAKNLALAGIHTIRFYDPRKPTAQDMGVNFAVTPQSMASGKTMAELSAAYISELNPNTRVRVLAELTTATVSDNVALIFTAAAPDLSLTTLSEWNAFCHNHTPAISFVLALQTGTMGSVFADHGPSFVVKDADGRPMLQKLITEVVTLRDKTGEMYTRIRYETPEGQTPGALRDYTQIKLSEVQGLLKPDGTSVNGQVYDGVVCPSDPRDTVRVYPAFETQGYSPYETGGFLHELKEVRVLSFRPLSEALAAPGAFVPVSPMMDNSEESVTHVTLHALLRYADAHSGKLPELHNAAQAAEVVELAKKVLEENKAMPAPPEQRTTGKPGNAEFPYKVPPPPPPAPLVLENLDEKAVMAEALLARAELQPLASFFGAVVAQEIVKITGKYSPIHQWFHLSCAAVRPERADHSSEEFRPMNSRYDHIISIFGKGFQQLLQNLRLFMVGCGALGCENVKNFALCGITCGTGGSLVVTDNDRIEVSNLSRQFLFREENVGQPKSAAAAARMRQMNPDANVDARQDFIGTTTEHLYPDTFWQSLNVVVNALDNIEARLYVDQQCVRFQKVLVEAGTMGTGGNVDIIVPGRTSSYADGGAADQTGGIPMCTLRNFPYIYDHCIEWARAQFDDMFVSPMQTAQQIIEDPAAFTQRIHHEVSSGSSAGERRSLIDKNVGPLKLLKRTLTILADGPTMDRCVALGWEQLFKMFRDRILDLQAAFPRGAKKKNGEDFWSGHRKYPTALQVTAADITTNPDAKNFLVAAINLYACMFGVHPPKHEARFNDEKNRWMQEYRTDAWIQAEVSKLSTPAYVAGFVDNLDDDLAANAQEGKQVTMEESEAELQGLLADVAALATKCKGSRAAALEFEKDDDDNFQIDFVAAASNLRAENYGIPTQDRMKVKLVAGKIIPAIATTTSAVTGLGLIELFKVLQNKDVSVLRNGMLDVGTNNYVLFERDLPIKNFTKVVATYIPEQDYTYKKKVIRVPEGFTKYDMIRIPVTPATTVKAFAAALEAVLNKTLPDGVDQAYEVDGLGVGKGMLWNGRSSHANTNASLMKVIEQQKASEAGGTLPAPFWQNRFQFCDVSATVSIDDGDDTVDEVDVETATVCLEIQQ

[3] = molecular target: AMP-activated protein kinase, AMPK (Homo sapiens) (UniProt P54646+O43741+P54619+Q9UGJ0+Q9Y478+Q13131+Q9UGI9); assay: AMP-dependent Kinase enzyme assay. An in vitro enzyme assay that detects ADP turnover that is directly proportional to AMPK activity. This uses naive AMPK that is activated during the assay with MK-8722; type: functional; settings: 30 µM
[4] = molecular target: Sialic acid-binding Ig-like lectin 9 (Homo sapiens) (UniProt Q9Y336); assay: Hs-Siglec9 ALPHAscreen SOP 20170721; settings: 10 µM
[5] = system: Trypanosoma cruzi; assay: Trypanosoma cruzi phosphomannomutase and mannose-1-phosphate guanylyltransferase assay; type: functional; settings: 10 µM
[6] = molecular target: T2, Arginase-2, mitochondrial (Homo sapiens) (UniProt P78540); assay: in vitro enzyme assay to detect the production of urea directly proportional to the activity of Arginase II; type: functional; settings: 33.3 µM; note: in the data most compounds retested in dose-response had high values
T2 sequence (whole entry): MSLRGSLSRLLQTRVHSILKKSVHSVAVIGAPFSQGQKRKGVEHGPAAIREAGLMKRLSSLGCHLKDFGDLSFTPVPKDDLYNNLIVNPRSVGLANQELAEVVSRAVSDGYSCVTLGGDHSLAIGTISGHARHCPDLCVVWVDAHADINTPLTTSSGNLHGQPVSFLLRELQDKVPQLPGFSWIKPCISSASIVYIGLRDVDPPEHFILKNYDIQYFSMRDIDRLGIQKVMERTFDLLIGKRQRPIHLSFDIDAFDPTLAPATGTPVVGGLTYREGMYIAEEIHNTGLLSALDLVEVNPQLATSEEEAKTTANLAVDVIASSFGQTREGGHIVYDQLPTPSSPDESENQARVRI

[7] = molecular target: T3, Proteasome subunit beta (Trypanosoma cruzi) (UniProt O96673); assay: Trypanosoma cruzi proteasome chymotrypsin-like activity (TcProtChymo) assay.; note: in the data most compounds retested in dose-response had high values; type: functional; settings: 9.37 µM
T3 sequence (whole entry): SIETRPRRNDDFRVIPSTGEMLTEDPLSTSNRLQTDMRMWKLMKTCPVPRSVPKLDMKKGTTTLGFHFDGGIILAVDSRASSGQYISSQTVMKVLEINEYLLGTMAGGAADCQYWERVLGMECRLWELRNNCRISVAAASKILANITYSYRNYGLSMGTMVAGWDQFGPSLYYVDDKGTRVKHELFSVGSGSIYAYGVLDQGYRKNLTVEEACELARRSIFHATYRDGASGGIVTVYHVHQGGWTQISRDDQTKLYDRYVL

[8] = species on record: Homo sapiens; assay: To identify inhibition of the IFN signalling (Jak-Stat) pathway via expression of an eGFP reporter gene under the control of an IFN-stimulated response element (ISRE) containing MxA promoter.; type: functional; settings: 30 µM
[9] = molecular target: T4, Tyrosyl-tRNA synthetase, putative (Trypanosoma cruzi (strain CL Brener)) (UniProt Q4DSP6); assay: Trypanosoma cruzi tyrosyl tRNA synthetase (TcYRS) _High Tyrosine SOP; type: functional; settings: 30 µM; note: in the data most compounds retested in dose-response had high values
T4 sequence (whole entry): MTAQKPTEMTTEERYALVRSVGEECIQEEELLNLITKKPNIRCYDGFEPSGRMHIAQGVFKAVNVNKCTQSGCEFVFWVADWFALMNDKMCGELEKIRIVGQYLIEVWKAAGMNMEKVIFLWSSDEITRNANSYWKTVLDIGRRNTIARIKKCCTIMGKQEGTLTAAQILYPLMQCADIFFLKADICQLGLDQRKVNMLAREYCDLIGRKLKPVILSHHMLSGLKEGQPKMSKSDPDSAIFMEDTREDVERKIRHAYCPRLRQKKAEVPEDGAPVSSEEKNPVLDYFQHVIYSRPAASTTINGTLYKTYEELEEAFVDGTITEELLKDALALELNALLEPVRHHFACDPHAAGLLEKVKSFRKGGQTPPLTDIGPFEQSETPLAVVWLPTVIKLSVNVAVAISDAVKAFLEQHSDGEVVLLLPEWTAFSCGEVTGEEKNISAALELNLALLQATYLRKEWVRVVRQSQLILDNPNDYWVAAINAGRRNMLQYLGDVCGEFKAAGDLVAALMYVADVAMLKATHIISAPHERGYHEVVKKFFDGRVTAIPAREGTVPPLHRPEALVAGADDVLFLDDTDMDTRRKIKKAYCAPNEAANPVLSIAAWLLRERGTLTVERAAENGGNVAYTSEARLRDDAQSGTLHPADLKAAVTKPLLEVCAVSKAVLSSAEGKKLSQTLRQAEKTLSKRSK

[10] = molecular target: T4, Tyrosyl-tRNA synthetase, putative (Trypanosoma cruzi (strain CL Brener)); assay: Trypanosoma cruzi tyrosyl tRNA synthetase (TcYRS) SOP; type: functional; settings: 30 µM
[11] = molecular target: Chromo domain-containing protein 1 (Saccharomyces cerevisiae (strain ATCC 204508 / S288c) (Baker's yeast)) (UniProt P32657); assay: ScCHD-1 Enzyme Inhibition Assay; type: functional; settings: 30 µM; note: in the data most compounds retested in dose-response had high values
Chain of Chromo domain-containing protein 1 (Saccharomyces cerevisiae (strain ATCC 204508 / S288c) (Baker's yeast)) (P32657 whole entry, the tested form may be a part): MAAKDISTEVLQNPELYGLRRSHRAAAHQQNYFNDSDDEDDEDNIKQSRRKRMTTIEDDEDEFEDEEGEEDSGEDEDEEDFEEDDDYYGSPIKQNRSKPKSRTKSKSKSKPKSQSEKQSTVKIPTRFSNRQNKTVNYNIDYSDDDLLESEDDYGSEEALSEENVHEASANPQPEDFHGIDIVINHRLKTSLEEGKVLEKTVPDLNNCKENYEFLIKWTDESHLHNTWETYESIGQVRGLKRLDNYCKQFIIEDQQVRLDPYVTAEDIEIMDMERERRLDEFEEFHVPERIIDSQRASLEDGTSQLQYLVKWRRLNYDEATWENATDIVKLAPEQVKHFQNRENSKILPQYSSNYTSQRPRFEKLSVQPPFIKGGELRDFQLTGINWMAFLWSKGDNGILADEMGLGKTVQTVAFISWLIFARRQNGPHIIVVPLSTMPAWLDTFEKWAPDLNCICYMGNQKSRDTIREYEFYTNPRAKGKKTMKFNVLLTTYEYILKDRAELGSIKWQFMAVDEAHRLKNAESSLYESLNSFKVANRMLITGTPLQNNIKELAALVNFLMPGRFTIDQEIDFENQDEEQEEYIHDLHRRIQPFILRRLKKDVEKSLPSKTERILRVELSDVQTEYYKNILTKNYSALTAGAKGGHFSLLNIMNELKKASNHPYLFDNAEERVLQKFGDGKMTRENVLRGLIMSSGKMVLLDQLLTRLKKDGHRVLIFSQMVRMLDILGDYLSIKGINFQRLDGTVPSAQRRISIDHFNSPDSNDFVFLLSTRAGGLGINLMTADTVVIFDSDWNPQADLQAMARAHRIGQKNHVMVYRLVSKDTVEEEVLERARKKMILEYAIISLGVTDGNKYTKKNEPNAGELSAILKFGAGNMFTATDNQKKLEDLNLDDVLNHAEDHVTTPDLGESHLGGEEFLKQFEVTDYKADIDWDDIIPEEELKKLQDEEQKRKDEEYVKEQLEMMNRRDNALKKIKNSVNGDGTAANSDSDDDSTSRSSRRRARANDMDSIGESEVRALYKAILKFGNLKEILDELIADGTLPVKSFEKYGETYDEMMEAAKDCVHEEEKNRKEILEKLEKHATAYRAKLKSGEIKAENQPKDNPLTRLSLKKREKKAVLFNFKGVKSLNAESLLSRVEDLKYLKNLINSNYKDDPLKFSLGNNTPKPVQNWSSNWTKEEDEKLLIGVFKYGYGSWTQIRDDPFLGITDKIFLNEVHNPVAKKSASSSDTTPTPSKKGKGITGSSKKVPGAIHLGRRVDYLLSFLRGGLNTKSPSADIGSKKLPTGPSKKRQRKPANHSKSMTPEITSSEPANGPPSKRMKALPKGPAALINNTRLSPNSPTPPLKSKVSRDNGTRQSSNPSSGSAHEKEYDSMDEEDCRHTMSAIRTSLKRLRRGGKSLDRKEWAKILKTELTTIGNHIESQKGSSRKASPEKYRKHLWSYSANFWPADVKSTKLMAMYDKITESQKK

Chain of Sialic acid-binding Ig-like lectin 9 (Homo sapiens) (Q9Y336 whole entry): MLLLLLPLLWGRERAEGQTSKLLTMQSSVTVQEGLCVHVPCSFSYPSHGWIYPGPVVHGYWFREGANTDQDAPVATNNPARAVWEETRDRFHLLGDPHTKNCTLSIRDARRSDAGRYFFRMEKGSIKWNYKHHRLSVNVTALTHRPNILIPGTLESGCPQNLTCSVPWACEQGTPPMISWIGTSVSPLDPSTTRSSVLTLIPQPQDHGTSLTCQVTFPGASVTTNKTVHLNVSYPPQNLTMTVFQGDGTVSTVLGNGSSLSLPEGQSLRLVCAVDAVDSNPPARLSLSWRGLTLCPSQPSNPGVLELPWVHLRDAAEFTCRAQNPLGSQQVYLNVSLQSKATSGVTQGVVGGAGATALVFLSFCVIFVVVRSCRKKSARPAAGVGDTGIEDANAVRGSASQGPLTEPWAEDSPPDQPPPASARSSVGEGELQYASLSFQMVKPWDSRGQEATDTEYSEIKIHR
Chain of Protein translocase subunit SecA (Escherichia coli (strain K12)) (P10408 whole entry): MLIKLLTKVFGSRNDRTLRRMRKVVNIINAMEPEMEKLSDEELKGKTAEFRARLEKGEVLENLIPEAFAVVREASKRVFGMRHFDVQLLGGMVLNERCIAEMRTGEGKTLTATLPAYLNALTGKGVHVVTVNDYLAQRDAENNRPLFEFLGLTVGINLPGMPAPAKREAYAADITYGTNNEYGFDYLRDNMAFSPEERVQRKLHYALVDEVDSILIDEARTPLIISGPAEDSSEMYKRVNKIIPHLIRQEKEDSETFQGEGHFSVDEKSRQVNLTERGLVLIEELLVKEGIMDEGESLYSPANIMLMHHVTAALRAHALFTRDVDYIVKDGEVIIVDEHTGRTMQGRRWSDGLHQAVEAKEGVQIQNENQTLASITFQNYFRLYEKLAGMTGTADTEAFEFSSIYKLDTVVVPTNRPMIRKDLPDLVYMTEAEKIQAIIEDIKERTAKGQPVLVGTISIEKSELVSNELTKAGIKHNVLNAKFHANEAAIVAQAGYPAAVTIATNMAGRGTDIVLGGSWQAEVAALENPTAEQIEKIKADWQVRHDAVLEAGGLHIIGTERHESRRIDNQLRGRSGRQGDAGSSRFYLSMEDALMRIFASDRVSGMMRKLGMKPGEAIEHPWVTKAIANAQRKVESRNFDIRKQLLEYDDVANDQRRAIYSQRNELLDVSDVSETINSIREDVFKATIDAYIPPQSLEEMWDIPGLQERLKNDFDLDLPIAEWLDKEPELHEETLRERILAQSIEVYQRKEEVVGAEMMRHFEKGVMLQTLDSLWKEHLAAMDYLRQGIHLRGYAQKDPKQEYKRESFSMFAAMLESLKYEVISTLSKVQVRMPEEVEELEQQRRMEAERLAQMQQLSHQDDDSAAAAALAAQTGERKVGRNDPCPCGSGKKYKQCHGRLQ

Row | Structure (SMILES) | Percent Effect [1] [%] | Percent Effect [2] [%] | Percent Effect [3] [%] | Percent Effect [4] [%] | Percent Effect [5] [%] | Percent Effect [6] [%] | Percent Effect [7] [%] | Percent Effect [8] [%] | Percent Effect [9] [%] | Percent Effect [10] [%] | Percent Effect [11] [%]
1 | Cn1cccc1CN1CCC2(CCCN(C(=O)Cc3cccnc3)C2)C1 (configuration not stated) | -2.25 | 0 | -2.27 | -5.33 | -2.07 | -4.52 | 1.39 | 2.23 | -2.12 | -6.41 | -7.07
2 | Cc1cnn(C2CCCN(C(=O)c3cc(C)sc3C)C2)c1 (configuration not stated) | 2.61 | 7.89 | 4.46 | -9.37 | -4.97 | 1.18 | 18.7 | -4.44 | 5.32 | 7.79 | -5.57
3 | CSCc1cccc(S(=O)(=O)N2CCSCC2)c1 | -2.31 | -1.33 | 0.956 | 1.81 | -4.91 | -4.05 | 8.87 | 4.39 | -16.9 | -2.56 | -9.22
4 | CNC(=O)C1Cn2ccnc2C2(CCN(CCF)CC2)O1 (configuration not stated) | -1.42 | 5.2 | 2.6 | -5.27 | -8.97 | 0.645 | 13.1 | 15.2 | 3.17 | 3.85 | -5.68
5 | CCC(C)CNc1ccc2oc(COC)nc2c1 (configuration not stated) | 7.14 | 32.4 | -44.5 | 7.84 | -5.08 | 6.67 | 20.9 | 42.4 | -6.93 | -11 | 4.53
6 | CC(NC(=O)N1CCC(n2cncn2)CC1)c1ccc(F)cc1F (configuration not stated) | -3.51 | 12.7 | -2.69 | 7.75 | -0.0944 | -1.14 | 8.6 | 8.31 | 5.42 | 13.9 | -5.72
7 | CC(C)c1ncc2c(n1)CN(Cc1cccc(C#N)c1)CC2 | -3.01 | 0 | -28.8 | 8.37 | 4.89 | 3.06 | 5.01 | -9.04 | 5.39 | 4.88 | 2.88
8 | CCCN1CCCn2nc(CNC(=O)CCc3scnc3C)cc2C1 | -2.71 | 20.8 | -13.3 | 19.9 | 3.98 | 8.39 | 16.7 | -7.34 | 5.26 | 17.9 | -7.37
9 | CCCNC(=O)c1cc2c([nH]c1=O)CC(c1cccs1)CC2=O (configuration not stated) | 0.191 | 14.7 | 13.3 | 3.54 | 3.34 | -0.88 | 7.58 | 21 | -4.23 | 12.8 | -7.37
10 | CCS(=O)(=O)NC[C@]12COC[C@H]1CN(Cc1cccc(OC)c1)C2 | -2.67 | -2.7 | 2.37 | 5.65 | 6.16 | -4.14 | 7.93 | 11.7 | 0 | 5.13 | 14.6
11 | CN(CC(=O)N1CCC(Oc2ccccc2)CC1)c1cnccn1 | -3.37 | 21.6 | -3.35 | 7.97 | 4.74 | 2.4 | 5.75 | 18.1 | 5.94 | 25.6 | -8.13
12 | Cc1nc(CN(C)C2CCN(CC3CCCCC3)C2)no1 (configuration not stated) | -3.09 | 18.9 | -8.63 | 1.46 | 4.55 | -7.95 | 8.8 | 10.1 | 5.94 | 23.2 | -8.81
13 | NC(=O)c1ccc(NC(=O)CCN2CCCC(N3CCCC3)C2)cc1 (configuration not stated) | -9.36 | 13.5 | -4.04 | 16.5 | 8.98 | 22.5 | 9.38 | 19.4 | 9.9 | 15.8 | -5.57
14 | Cc1cccc(C(=O)N2C[C@@H]3OCCN(c4ncccn4)[C@@H]3C2)n1 | -4.13 | 5.33 | -3.52 | 4.37 | -2.7 | -8.78 | 7.35 | -6.79 | 5.21 | 0 | 0.315
15 | COc1nn(C)c2c1CCCN(C(=O)c1ccccc1)C2 | -4.93 | 2.7 | -0.442 | -2.98 | -1.76 | -1.25 | -1.27 | 3.41 | 4.95 | 1.22 | -2.72
16 | Cc1nn(C)c2c(N3CCN(C(=O)c4ccccc4)CC3)ncnc12 | 1.93 | 9.33 | 2.69 | -1.85 | -6.68 | -10.4 | 12 | 12.3 | 8.47 | 12.8 | -10.3
17 | CC(C)c1nn(C)c(Cl)c1CNC1CCOc2ccccc21 (configuration not stated) | -3.65 | 8.11 | -0.168 | 9.16 | 2.32 | 0.185 | -1.79 | 31.4 | 8.91 | 23.2 | -2.97
18 | COc1cccc(OCCNC(=O)CN2CCN(C)CC2C)c1 (configuration not stated) | -4.33 | 13.5 | -5.8 | 15 | 6.59 | -2.77 | 7.54 | 11.6 | 3.96 | 18.3 | -8.99
19 | CN(C)C(=O)N1CCN(Cc2cnn(C)c2)CC2(CNC(=O)C2)C1 (configuration not stated) | -2.48 | 0 | 2.36 | 11.3 | -3.03 | -2.87 | 17 | 3.58 | 4.32 | 2.56 | 3.46
20 | Cc1cc(C)nc(CCNC(=O)C(c2ccc(F)cc2)N(C)C)n1 (configuration not stated) | 6.75 | 11 | 8.61 | 2.2 | -9.13 | -31.9 | 3 | 48.8 | 1.04 | 6.17 | -6.29
21 | CC(c1nc(C2CC2)no1)N1CCN(c2ccc(C#N)cn2)CC1 (configuration not stated) | 0.926 | 2.63 | 8.14 | 5.94 | -4.58 | -4.73 | 13.7 | 10.8 | 2.13 | 7.79 | -2.39
22 | CC(=O)N1CCOC(c2cc(N3CC(O)C3)nc(C)n2)C1 (configuration not stated) | -3.22 | 5.33 | 11 | -2.94 | 0.394 | 2.1 | 11.2 | 0.425 | 5.32 | 16.7 | -2.41
